For assay [1], the target named is Retinoic acid receptor RXR-alpha (Homo sapiens) (UniProt P19793). The assay can be described thus: qHTS assay to identify small molecule agonists of the RXR signaling pathway (AID 1159527; calls by dose curve; also: nearly all actives have a fitted effect of over 35% in size). The essentials:
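16 hr incubation of compound-treated RXR-alpha-UAS-bla HEK 293T cells (2% charcoal-stripped FBS, 37 C) preceded a 2 hr room-temperature LiveBLAzer FRET substrate step and blue/green fluorescence measurement.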

Assay [2] can be described thus: qHTS assay to identify small molecule agonists of the RXR signaling pathway - cell viability counter screen (AID 1159529).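 Also: HEK 293T cells carrying an RXR-alpha UAS beta-lactamase reporter; series mostly up to about 77 µM; nearly all actives have a fitted effect of over 50% in size.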 The essentials:
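In this parallel viability measure, GeneBLAzer RXR-alpha HEK 293T cells (2% charcoal-stripped FBS) were given a 5 hr preincubation, treated with compounds 16 hr at 37 C, and read by CellTiter-Glo luminescence.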

The nature of assay [3]: qHTS assay to identify small molecule antagonists of the retinoid acid receptor (RAR) signaling pathway - cell viability counter screen (AID 1159551). Also: nearly all actives have a fitted effect of over 35% in size. In short, it runs like this: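 In this counter screen, the RARE-luciferase line C3RL4 was exposed for 6 h at 37 C and 5% CO2 to compounds with retinol at 1 uM final. Cellular ATP, read by luminescence, served as the viability measure.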

Assay [4] can be described thus: qHTS assay to identify small molecule agonists of the retinoic acid receptor (RAR) signaling pathway (AID 1159553). The essentials: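 In this cell-based screen, 1,000 C3RL4 cells per well were cultured overnight, dosed with test chemicals in DMSO for 6 hr, and assessed for RARE luciferase luminescence.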
Assay [5] in a line: qHTS assay to identify small molecule antagonists of the estrogen related receptor (ERR) signaling pathway from Tox21 library - cell viability counter screen (AID 1224834). Also: nearly all actives have a fitted effect of over 30% in size. In short, it runs like this:
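Counter screen run in ERR cells (2,000 cells/well): cells pre-incubated 6 h, then treated with compounds for 17.5 h at 37 C. Fluorescence was read 30 min after CellTiter-Fluor addition.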

In assay [6] the target is Luciferin 4-monooxygenase (Photinus pyralis) (UniProt P08659). The assay can be described thus: qHTS assay to identify small molecule inhibitors of firefly luciferase (AID 1224835). Also: series mostly up to about 120 µM; nearly all actives have a fitted effect of over 25% in size. The essentials: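 Inhibition of purified Photinus luciferase is measured by luminescence. Substrate levels (D-luciferin, ATP) sit at their KM values. Each compound is tested in a concentration series.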

The nature of assay [7]: qHTS assay to identify small molecule agonists of the constitutive androstane receptor (CAR) signaling pathway - cell viability counter screen (AID 1224836). Also: series mostly up to about 92 µM; nearly all actives have a fitted effect of over 45% in size. In short, it runs like this:
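Using CellTiter-Fluor, viability of HepG2 cells harbouring hCAR and CYP2B6-2.2kb was measured following 23 h incubation with a 15-concentration compound series plus PK11195 (0.75 uM final).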

Assay [8] in a line: qHTS assay to identify small molecule antagonists of the constitutive androstane receptor (CAR) signaling pathway - cell viability counter screen (AID 1224837). Also: series mostly up to about 92 µM; nearly all actives have a fitted effect of over 45% in size. In short, it runs like this:
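CITCO at 50 nM final was added alongside compounds (15 concentrations) to double-stable hCAR/CYP2B6-2.2kb HepG2 cells. Following 23 hr at 37 C, cell viability was quantified by CellTiter-Fluor fluorescence intensity.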

In assay [9] the target is Nuclear receptor subfamily 1 group I member 3 (Homo sapiens) (UniProt Q14994). In words: qHTS assay to identify small molecule antagonists of the constitutive androstane receptor (CAR) signaling pathway (AID 1224838). Also: nearly all actives have a fitted effect of over 40% in size. Also: potency is read from the fitted curve at half-maximal effect. The essentials: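 Inhibition of CITCO-driven (50 nM final) CYP2B6 reporter expression is measured in HepG2 cells stably carrying hCAR. Fifteen compound concentrations are applied for 24 h at 37 C, followed by luciferase luminescence.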

Assay [10] shares this target. The assay can be described thus: qHTS assay to identify small molecule agonists of the constitutive androstane receptor (CAR) signaling pathway (AID 1224839). Also: series mostly up to about 92 µM; nearly all actives have a fitted effect of over 15% in size. The essentials:
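Double-stable HepG2 cells (hCAR, CYP2B6-2.2kb) seeded 4 h before compound addition. Exposure 24 h with 0.75 uM PK11195 final. Luciferase detected by ONE-Glo.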

Assay [11] can be described thus: qHTS assay to identify small molecule antagonists of the estrogen related receptor signaling pathway with the pleiotropic PPARgamma coactivator (PGC) from Tox21 10K library - cell viability counter screen (AID 1224840; active = well fitted cell-killing curve with a large enough effect in the repeat runs, not every such curve was filed as active; also: nearly all actives have a fitted effect of over 40% in size). In short, it runs like this:
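Readout: fluorescence intensity from CellTiter-Fluor after 30 min at 37 C/5% CO2. Preceded by 17.5 h treatment of PGC/ERR cells with DMSO-dissolved compounds, added 6 h post-seeding.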

Assay [12] in a line: qHTS assay to identify small molecule agonists of the hypoxia (HIF-1) signaling pathway - cell viability counter screen (AID 1224844; calls by dose curve; also: nearly all actives have a fitted effect of over 50% in size). The essentials: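 In this counter screen, HRE-bla ME-180 cell viability after 17 hrs of compound exposure at 37C was read by CellTiter-Glo luminescence, multiplexed with the beta-lactamase reporter measurement.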
A short description of assay [13]: qHTS assay to identify small molecule agonists of H2AX (AID 1224845; active = well fitted activation curve with a large enough effect in the signal ratio in the repeat runs, not every such curve was filed as active; the % refers to the signal ratio). The essentials: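 Phospho-H2AX Ser139 measured by HTRF (ex 320 nm; em 665 and 620 nm) after 24 hr antibody incubation. Compounds, 15 concentrations, 0.76% DMSO, were applied to CHO-K1 cells for 3hr at 37C before lysis.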
Assay [14] can be described thus: qHTS assay to identify small molecule agonists of the hypoxia (HIF-1) signaling pathway (AID 1224846; active = well fitted activation curve with a large enough effect in the signal ratio in the repeat runs, not every such curve was filed as active; the % refers to the signal ratio). The essentials:
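ME-180 HRE-bla reporter cells; compounds in DMSO, 17 h at 37C; read-out beta-lactamase via CCF4-AM FRET.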

Assay [15] addresses Thyrotropin receptor (Homo sapiens) (UniProt P16473). In words: qHTS assay to identify small molecule agonists of the thyroid stimulating hormone receptor (TSHR) signaling pathway (AID 1224843; calls by dose curve; also: nearly all actives have a fitted effect of over 45% in size; also: potency is read from the fitted curve at half-maximal effect). In short, it runs like this:
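Agonist activity read as cAMP rise via d2/cryptate HTRF competition, 1 h room-temperature detection, in HEK293 cells expressing TSHR. Fifteen-point titrations, each run in triplicate, with a 30 min room-temperature incubation beforehand.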

Assay [16] is described as follows: qHTS assay to identify small molecule antagonists of the retinoic acid receptor (RAR) signaling pathway (AID 1159552; also: nearly all actives have a fitted effect of over 50% in size). In short, it runs like this: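 C3RL4 RARE-luc cells, overnight plating; retinol 1 uM final added right after compound; 6 hr 37 C; luciferase read at 30 min RT.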
Assay [17] can be described thus: qHTS assay to identify small molecule antagonists of the estrogen related receptor signaling pathway with the pleiotropic PPARgamma coactivator (PGC) from Tox21 10K library (AID 1224841; call rule not given here; also: series mostly up to about 92 µM; actives are mostly falling curves and most rising ones were filed inactive; nearly all actives have a fitted effect of over 50% in size). The essentials:
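One-Glo luminescence, measured after half an hour at room temperature, quantified reporter output of PGC/ERR cells. These had been plated at 2,000 per well, incubated 6 h, dosed with compounds in DMSO, then kept 18 h at 37 C.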

The nature of assay [18]: qHTS assay to identify small molecule agonists of the estrogen related receptor signaling pathway with the pleiotropic PPARgamma coactivator (PGC) from Tox21 10K library (AID 1224842). Also: nearly all actives have a fitted effect of over 15% in size. In short, it runs like this: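 Luminescence from One-Glo (30 min, room temperature) measured after PGC/ERR cells had 18 h at 37 C with pinned compound (23 nL in DMSO). Cells had been seeded at 2,000 per well and pre-incubated 6 h.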

Assay [19] in a line: qHTS assay to identify small molecule antagonists of the estrogen related receptor (ERR) signaling pathway - cell viability counter screen (AID 1224818). Also: series mostly up to about 46 µM. The essentials: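 Viability of ERR cells, CellTiter-Fluor fluorescence; 17.5 h compound exposure at 37 C, DMSO vehicle; 30 min reagent incubation at 37 C/5% CO2.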
Assay [20] can be described thus: qHTS assay to identify small molecule antagonists of the estrogen related receptor signaling pathway with the pleiotropic PPARgamma coactivator (PGC) cell viability counter screen (AID 1224822; also: series mostly up to about 46 µM). The essentials:
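17.5 h compound treatment of PGC/ERR cells at 37 C; readout CellTiter-Fluor fluorescence; run alongside the PGC/ERR antagonist screen to flag cytotoxic compounds.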

Each structure is given as a SMILES string. Records with an inconclusive call do not appear. The source holds several records for some structures; these can differ, active in one and inactive in another. Calls of active or inactive are those of the source. Unless noted, calls follow the shape of the dose curve; as a rule, active = well fitted curve in the direction sought with a large enough effect in the repeat runs; inconclusive = weak or mixed curves; inactive = no such curve, though single readings can be large; an effect the other way counts as inactive or inconclusive.

Chain of Thyrotropin receptor (Homo sapiens) (P16473 whole entry, looked up): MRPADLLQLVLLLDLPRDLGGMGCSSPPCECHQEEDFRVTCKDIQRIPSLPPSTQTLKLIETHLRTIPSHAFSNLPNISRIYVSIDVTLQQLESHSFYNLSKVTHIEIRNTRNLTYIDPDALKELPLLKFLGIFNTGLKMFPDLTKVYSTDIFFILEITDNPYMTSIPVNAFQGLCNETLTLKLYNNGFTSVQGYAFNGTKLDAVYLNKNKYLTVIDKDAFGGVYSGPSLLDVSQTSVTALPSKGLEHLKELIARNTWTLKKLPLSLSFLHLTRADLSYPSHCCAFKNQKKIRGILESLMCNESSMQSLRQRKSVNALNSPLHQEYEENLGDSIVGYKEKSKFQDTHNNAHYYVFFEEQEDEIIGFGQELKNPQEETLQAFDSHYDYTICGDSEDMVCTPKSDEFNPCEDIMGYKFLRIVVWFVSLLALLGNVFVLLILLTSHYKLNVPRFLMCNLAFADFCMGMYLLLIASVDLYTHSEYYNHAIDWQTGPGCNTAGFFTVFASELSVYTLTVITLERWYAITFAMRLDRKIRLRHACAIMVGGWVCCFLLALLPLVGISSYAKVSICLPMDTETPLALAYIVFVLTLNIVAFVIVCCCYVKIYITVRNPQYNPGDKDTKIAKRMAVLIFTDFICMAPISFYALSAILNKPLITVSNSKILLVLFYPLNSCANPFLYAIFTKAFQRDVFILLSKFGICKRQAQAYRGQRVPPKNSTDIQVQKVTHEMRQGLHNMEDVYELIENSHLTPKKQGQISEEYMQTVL
Chain of Nuclear receptor subfamily 1 group I member 3 (Homo sapiens) (Q14994 whole entry, looked up): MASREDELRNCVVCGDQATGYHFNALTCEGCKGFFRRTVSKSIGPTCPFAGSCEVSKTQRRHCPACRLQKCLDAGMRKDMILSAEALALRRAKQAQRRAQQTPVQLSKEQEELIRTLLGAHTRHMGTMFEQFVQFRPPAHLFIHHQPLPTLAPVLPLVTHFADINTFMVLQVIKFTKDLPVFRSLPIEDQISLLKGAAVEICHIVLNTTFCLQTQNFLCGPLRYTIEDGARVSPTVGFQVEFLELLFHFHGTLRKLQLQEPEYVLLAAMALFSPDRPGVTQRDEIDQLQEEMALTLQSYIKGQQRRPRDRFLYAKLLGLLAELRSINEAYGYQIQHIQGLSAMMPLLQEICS
Chain of Luciferin 4-monooxygenase (Photinus pyralis) (P08659 whole entry, looked up): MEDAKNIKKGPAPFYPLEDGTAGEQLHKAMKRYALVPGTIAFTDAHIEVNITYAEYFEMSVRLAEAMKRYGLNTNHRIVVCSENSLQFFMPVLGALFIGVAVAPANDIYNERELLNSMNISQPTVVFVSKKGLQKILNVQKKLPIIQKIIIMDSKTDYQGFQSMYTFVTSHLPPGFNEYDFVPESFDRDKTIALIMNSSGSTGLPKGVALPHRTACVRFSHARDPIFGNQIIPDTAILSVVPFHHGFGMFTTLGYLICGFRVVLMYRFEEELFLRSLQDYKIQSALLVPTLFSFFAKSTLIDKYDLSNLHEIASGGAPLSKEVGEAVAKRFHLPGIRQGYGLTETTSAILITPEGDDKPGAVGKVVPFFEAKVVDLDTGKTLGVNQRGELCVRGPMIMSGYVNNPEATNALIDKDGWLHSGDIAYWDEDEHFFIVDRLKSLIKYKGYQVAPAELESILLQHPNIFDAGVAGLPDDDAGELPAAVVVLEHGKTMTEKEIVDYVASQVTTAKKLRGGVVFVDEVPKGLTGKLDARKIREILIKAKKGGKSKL
Chain of Retinoic acid receptor RXR-alpha (Homo sapiens) (P19793 whole entry, looked up): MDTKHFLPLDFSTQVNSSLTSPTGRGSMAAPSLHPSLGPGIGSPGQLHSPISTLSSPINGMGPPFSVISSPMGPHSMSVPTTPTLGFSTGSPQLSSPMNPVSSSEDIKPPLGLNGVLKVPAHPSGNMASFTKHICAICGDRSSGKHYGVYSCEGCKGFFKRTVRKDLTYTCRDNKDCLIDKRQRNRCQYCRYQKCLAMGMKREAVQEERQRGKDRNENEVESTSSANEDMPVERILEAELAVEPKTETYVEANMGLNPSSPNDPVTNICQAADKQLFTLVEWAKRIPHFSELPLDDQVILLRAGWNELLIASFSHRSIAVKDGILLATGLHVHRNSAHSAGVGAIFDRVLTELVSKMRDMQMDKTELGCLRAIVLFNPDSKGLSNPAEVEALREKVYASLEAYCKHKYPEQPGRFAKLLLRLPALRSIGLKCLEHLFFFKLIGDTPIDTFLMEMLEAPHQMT

Take `C/C=C1/CC2C=CC1C2` (stereo not given): the Potency entry in assay [1], in [2], in assay [4], in [5], in [6] and in assay [7] was “inactive” each time. In addition, the Potency entry in assay [8], in assay [9], in assay [10], in [11], in [12] and in assay [13] was “inactive” throughout. Further, the compound was classed as inactive in assay [3] and in [14].
Consider `COc1ccc(NC(C)=O)cc1N`, for which the Potency entry in [1], in [2], in [4], in assay [5], in assay [6] and in assay [7] was “inactive” in each case. The Potency result in [8], in [9], in [10], in assay [11], in assay [15] and in assay [12] was “inactive” each time. For the same compound, in [13], the Potency result was “inactive”. Also, the compound was classed as inactive in assay [3] and in assay [14].
As to `O=C(O)CC(C(=O)O)C(CC(=O)O)C(=O)O` (stereo not given), the Potency result in [1], in assay [2], in [16], in assay [4], in [5] and in assay [6] was “inactive” each time. Besides, the Potency result in assay [7], in assay [8], in [9], in assay [10], in [11] and in [12] was “inactive” in each case. Moreover, the Potency entry in [13] was “inactive”. Also, the result in assay [3] and in assay [14] was inactive. The Potency in assay [15] is 268 nM (active) and inactive.
With `OC[C@H]1O[C@@](CO)(O[C@H]2O[C@H](CO)[C@@H](O)[C@H](O)[C@H]2O)[C@@H](O)[C@@H]1O`, the Potency entry in assay [1], in [2], in assay [4], in assay [5], in assay [6] and in assay [7] was “inactive” each time. The Potency result in assay [8], in assay [9], in assay [10], in assay [11], in assay [17] and in assay [12] was “inactive” in each case. Further, in assay [13], the Potency entry was “inactive”. Moreover, the compound was classed as inactive in assay [3], in assay [18] and in assay [14].
Turning to `O=C=NCCCCCCN=C=O`, the Potency entry in [1], in assay [2], in [16], in assay [4], in [5] and in [6] was “inactive” each time. The Potency result in assay [7], in assay [8], in [10], in [11], in assay [15] and in [12] was “inactive” each time. Further, the Potency result in [13] was “inactive”. Also, the call in [3] and in assay [14] was inactive. The Potency in [9] was 23.8 µM (active) and inactive.
Turning to `Fc1ccc(Br)cc1`, the Potency entry in assay [1], in assay [2], in assay [4], in [5], in assay [6] and in assay [7] was “inactive” throughout. Also, the Potency result in assay [8], in assay [9], in assay [10], in assay [11], in assay [17] and in [12] was “inactive” throughout. Also, the Potency result in assay [13] is “inactive”. Moreover, the compound was called inactive in assay [3], in [18] and in assay [14]. Also, in [15], the Potency was 30.9 µM (active) and inactive.
On to `CN(C)CCC(c1ccccc1)c1ccccn1` (stereo not given), for which the Potency result in [1], in [2], in assay [4], in assay [5], in assay [6] and in assay [7] was “inactive” each time. Further, the Potency entry in [8], in assay [9], in [10], in assay [11], in assay [15] and in [12] was “inactive” throughout. The Potency result in assay [13] is “inactive”. The call in assay [3], in [19] and in assay [20] was inactive.
Regarding `CC1CCC(C(C)C)C(O)C1` (stereo not given), the Potency entry in [1], in [2], in assay [4], in assay [5], in assay [6] and in assay [7] was “inactive” each time. Besides, the Potency entry in assay [8], in [9], in assay [10], in [11], in assay [15] and in assay [12] was “inactive” each time. Also, the Potency entry in assay [13] was “inactive”. In addition, the compound was classed as inactive in assay [3] and in assay [14].

These data come from PubChem BioAssay (Tox21).
